The sample as a whole holds a higher share of hits than the screen did.
Pf apPOL inh: Pf-apPOL DNA polymerase inhibition | Recombinant Pf-apPOL, molecular beacon fluorescence, 1.5 h | actives 0.25% (n = 210,000) | inhibition, % at 10 µM
mHTT CaM bind: disrupts binding of mutant huntingtin to calmodulin; P42858; AlphaScreen His-mHTT/GST-CaM binding, luminescence; inhibition, % at 15 µM; actives 3.6% (n = 190,000);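 note: 0% = both proteins with DMSO and 100% = one protein alone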
Numbers without * were called inactive; . = not tested or not shown; ! = not active in a repeat. Cut-off read from the data, not from the text of the source: active = inhibition above about 50%; inactive = the rest.

SMILES | Pf apPOL inh | mHTT CaM bind
COc1ccc(NC(=O)c2ccccc2C)c(OC)c1 | 0 | -2
Cc1ccc(C(=O)Nc2ccc(N3CCCC3)cc2)cc1Cl | -3 | 100*
COc1ccc(/C=C2/SC(c3ccccc3)=NC2=O)cc1 | -4 | 44
CCN(CC)C(=O)CC(c1cc(OC)c(OC)c(OC)c1)c1c(OC)cc(OC)c2c(-c3ccccc3)cc(=O)oc12 (centres undefined) | 9 | 69*
Cc1ccc(S(=O)(=O)N2CCCC(C(=O)O)C2)cc1 (centres undefined) | -2 | 5
COc1ccc(N=Cc2[nH]c3ccc(Br)c(Cl)c3c2O)cc1 | -11 | 19
CC1=CC(c2ccc(Cl)cc2)n2nc(NC(=O)c3ccccc3)nc2N1 (centres undefined) | 2 | 16
O=C(Nc1ccc(-c2nc3ccccc3c(=O)o2)cc1)c1ccccc1Br | -2 | -7
CCCn1cnnc1C1CCCCN1C(=O)CCc1ccccc1OC (centres undefined) | -1 | 4
COCC(C)NC(=O)C1CSCCC(=O)N1 (centres undefined) | -2 | -2
COc1cc(NC(=O)N2CCn3cccc3C2Cc2ccccc2)cc(OC)c1 (centres undefined) | -6 | 27
CCCn1cnnc1C1CCN(Cc2ccc[nH]2)CC1 | 9 | 39
CCn1cc2c3c(cccc31)CN(C(=O)c1ccco1)CC2 | -2 | -8
COc1cccc(CN2CCc3c(cc(C(=O)NCc4ccccc4OC)n3C)C2)c1 | -2 | 40
CCN1CCN(c2ncc3c(n2)CCN(Cc2ccc(Br)cc2)C3)CC1 | 2 | 76*
Cc1ccc(NC(=O)C2=NN(c3ccccc3)C(=O)CC2)cc1F | -6 | 9
Cc1c(-c2ccc(Br)cc2)c(=O)oc2ccc(O)cc12 | -12 | -13
CCC(=O)N1CCCC1c1nc2cc(-c3ccccc3OC)ccc2o1 (centres undefined) | 0 | 45
O=C(c1ccc(Cl)cc1)c1cn[nH]c1-c1ccccc1O | 1 | 95*
CCC1CCCCN1C(=O)c1nn2c(c1Cl)NC(c1ccccc1)CC2C(F)(F)F (centres undefined) | -6 | 87*
CC1C(=O)N2CCCc3cc(NC(=O)C(=O)NCCc4c[nH]c5ccccc45)cc1c32 (centres undefined) | -8 | 76*
O=C(/C=C/c1ccc(-c2ccc(Cl)cc2)o1)c1ccco1 | -4 | 58*
O=C(Nc1ccc(N2CCCC2)cc1)c1cc(Br)ccc1Cl | 0 | 86*
Cc1cccc(C(=O)N2CCC(COc3ccccc3C(=O)N3CCCCC3)CC2)c1 | 3 | 12
COc1ccc(Br)cc1C1Nc2ccc(F)cc2C2C=CCC21 (centres undefined) | -2 | 73*
SMILES | Pf apPOL inh | mHTT CaM bind
Cc1nn(C)c(C)c1Sc1ccc(Br)cc1 | -3 | 60*!
COC(CNC(=O)c1ccc(N2CCN(c3ccccn3)CC2)c([N+](=O)[O-])c1)OC | 2 | 9
CCOC(=O)Cc1ccc(NC(=O)N2CCC3(CC2)Nc2ccccc2-n2cccc23)cc1 | 4 | 76*
C=CCOc1ccccc1CN1CCc2cc(OC)c(OC)cc2C1 | -1 | 5
Cc1ccc(C2=NN(C(=O)CN3CCOCC3)C(c3ccccc3C)C2)c(C)c1 (centres undefined) | -2 | 86*
COc1ccc(OC)c(C=C2Oc3c(ccc4c3CN(Cc3ccccn3)CO4)C2=O)c1 | 47 | 100*
CS(=O)(=O)Nc1ccc(Cl)cc1Cl | . | -2
COc1cccc(C(CC(=O)N2CCCC2)c2c[nH]c3ccccc23)c1 (centres undefined) | -4 | 14
COC(=O)c1ccc(Cn2cc(-c3nc(-c4cnccn4)no3)ccc2=O)o1 | -2 | -7
Cc1ccc2[nH]cc(CCN3CC(C(=O)Nc4ccc(Cl)cc4)CC3=O)c2c1 (centres undefined) | 0 | 22
CN(Cc1ccccc1)Cc1c(O)ccc2c1OC(=Cc1ccco1)C2=O | 4 | 22
COc1ccc(NC(=O)N2CCc3nc4cc(-c5ccccc5)[nH]n4c(=O)c3C2)c(OC)c1 | -5 | 0
O=C(Nc1ccc([N+](=O)[O-])cc1)C1C(c2ccccc2)C1(Cl)Cl (centres undefined) | -8 | 94*
Cc1ccccc1OCC(=O)N1CCCC2(C1)Nc1ccccc1NC2=NC(C)(C)C (centres undefined) | 6 | 75*
CCCc1ccc(Oc2cn[nH]c2-c2ccc(O)cc2O)cc1 | 4 | 82*
CC(C)C(=O)NC(/C=C/c1ccccc1)c1cc([N+](=O)[O-])c2cccnc2c1O (centres undefined) | -4 | 5

From PubChem BioAssay
